Screens deposited in PubChem by ICCB-Longwood Screening Facility, Harvard Medical School.
fixLJ activator: increases Burkholderia fixLJ two-component signaling | B. multivorans fixK-promoter GFP reporter, 18 h; stronger effect = higher value | z-score (concentration not given with the values) | actives 0.3% (n = 29,000) | AID 1918990;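 active means replicate mean overnight rise in green fluorescent reporter signal, 3 or more SD over negative controls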
Active calls of the source: *. The full list was thinned out, with hits kept by preference.

SMILES	fixLJ activator
COc1ccc(NC2=C(c3ccccc3)C(=O)c3ccccc32)cc1Cl	3.8*
CCC(C(=O)N1CCc2c(nc(-c3cccnc3)[nH]c2=O)C1)c1ccccc1 (centres undefined)	0.06
C=CCCC(=O)N1CCCC2(CCC(=O)N(Cc3ccncc3)C2)C1 (centres undefined)	-1.2
COc1ccc(S(=O)(=O)NCCCc2csc(N)n2)cc1F	-0.91
CC(C)(O)CCc1cccc(C(=O)NCCSc2ncn[nH]2)c1	1.2
CN1CCC2CN(C(=O)c3cn(-c4ccccc4)nn3)C[C@@]2(C(=O)O)C1 (some centres undefined)	0.99
CN(CCC(=O)N(CC(=O)O)Cc1ccccc1)C1CCS(=O)(=O)C1 (centres undefined)	-1.9
Cc1ccc(NC2=C(c3ccc(C(F)(F)F)cc3)C(=O)c3ccccc32)cc1C	3.3*
Cc1ccc(Cn2c3ccccc3c3cnn(CC(=O)Nc4cc(Cl)ccc4C)c(=O)c32)cc1	-1.1
Cc1nnsc1C(=O)N1CCC(c2cc(Cc3ccccc3)[nH]n2)CC1	-2.6
CN1CCc2[nH]cnc2C12CCN(c1nnc(-c3ccccc3)s1)CC2	-1.2
CC(C(=O)N1CCN(C2C3CC4CC(C3)CC2C4)CC1)c1n[nH]c(=O)c2ccccc12 (centres undefined)	-2.1
COc1ccc(OCC2CCCN(C(=O)c3ccc4nc(C)[nH]c4c3)C2)cc1 (centres undefined)	3.4*
O=C(NCc1cn[nH]c1-c1ccc(Cl)cc1)c1cccc2c1OCCO2	-0.66
CC[C@H](NC(C)C)[C@H](O)c1ccc(O)c2[nH]c(=O)ccc12	-0.68
Cc1nc(C)n(CCCNC(=O)CCC(=O)Nc2cccc(F)c2)n1	-0.63
Cc1cc2ccccc2n1CCC(=O)N(CCO)Cc1nccn1C	-2.1
COc1cccc(N2CCN(Cc3nnc(C)s3)C(C)C2=O)c1 (centres undefined)	-1.1
Cc1c2cnn(CC(=O)NCc3ccccc3)c(=O)c2c(C)n1Cc1cccc(Cl)c1	0.25
Cc1nc(CN2CCC(NC(=O)Cc3ccccc3C)C(O)C2)cs1 (centres undefined)	-0.13
Cc1cc(C(F)(F)F)n(-c2nc(C(=O)N3CC(O)C(Cc4ccncc4)C3)cs2)n1 (centres undefined)	-0.86
O=C(Cn1ncc2c3ccccc3n(Cc3cccc(Cl)c3)c2c1=O)NCc1cccs1	11*
CC(CCc1ccccc1)NC(=O)Cn1ncc2c3ccccc3n(Cc3cccc(Cl)c3)c2c1=O (centres undefined)	26*
CC1CCCCN1CCCNC(=O)Cn1ncc2c3ccccc3n(Cc3ccccc3F)c2c1=O (centres undefined)	-0.46
O=C(Cn1ncc2c3ccccc3n(Cc3ccc(Cl)cc3)c2c1=O)NC1CCCCCC1	11*
SMILES	fixLJ activator
C[C@H](N)[C@H](O)c1cccc(O)c1	-1.5
Cc1cc(C)c(NC(=O)Cn2c(=O)n(Cc3ccc(C(=O)NCc4ccco4)cc3)c(=O)c3sccc32)c(C)c1	4.5*
Cc1ccc(C(=O)NCCC(=O)Nn2c(C)cc(C)cc2=O)cc1	-3.1
COc1ccc(C2=C(Nc3ccc(C)c(C)c3)c3ccccc3C2=O)cc1	-1.9
CCN(C(=O)NCc1noc(C)n1)C1CCS(=O)(=O)C1 (centres undefined)	1.1
O=C(Cn1ncc2c3ccccc3n(Cc3ccccc3)c2c1=O)NCCc1ccc(Cl)cc1	0.29
O=c1oc2c3c(ccc2c2ccccc12)OCN(Cc1ccccc1Cl)C3	0.8
O=C(Cn1ncc2c3ccccc3n(Cc3cccc(Cl)c3)c2c1=O)NCCCc1ccccc1	19*
Nc1c(C(=O)Nc2ccccc2Br)sc2nc(-c3cccs3)ccc12	-4.1
CCC1CN(C(=O)c2ccn(CC)n2)CCC(=O)N1Cc1ccccc1 (centres undefined)	0.35
COc1ccccc1OCC(=O)Nc1c(C(=O)c2ccc(C)cc2)oc2ccccc12	-2.1
Cn1nc(C(=O)NCC2CCCN(c3ncccn3)C2)cc1C(F)(F)F (centres undefined)	0.25
CC(C)(C)c1ccc(C2Sc3ccccc3NC3=C2C(=O)c2ccccc23)cc1 (centres undefined)	3.5*
CC1CCC(NC(=O)Cn2ncc3c4ccccc4n(Cc4ccc(Cl)cc4)c3c2=O)CC1 (centres undefined)	2.9
Cc1ccc(C#N)c(N2CCC3(CCCN(C4CCOCC4)C3=O)C2)n1 (centres undefined)	0.67
COc1ccc(Nc2c3c(nc4ccccc24)CCC3)cc1Cl	-3.5
CCc1ccccc1C(=O)N1CCCN(Cc2noc(C)n2)CC1	0.64
Cc1ccc(C)c(NC2=C(c3ccc(C(F)(F)F)cc3)C(=O)c3ccccc32)c1	0.58
COc1ccc(CNC(=O)c2ccc(CNS(=O)(=O)c3ccc(OC)cc3)cc2)cc1	0.21
COc1cc(OC)c(NC2=C(c3ccc(C(F)(F)F)cc3)C(=O)c3ccccc32)cc1Cl	-0.77
O=C(Cn1ncc2c3ccccc3n(Cc3cccc(Cl)c3)c2c1=O)NCCCN1CCCCC1	16*
C=CCn1cc(-c2cc(-c3cccc(O)c3)nc(N)c2C#N)cn1	0.51
